Results reported in the supplement of paper PMC8285479.
Counter-ions that a name gives are not always drawn. ± gives the standard deviation of the averaged measurements. Whole data set: some 1,900 compounds, median “normalised cell viability (NPI; 0 = phenylarsine oxide control, 1 = DMSO control)” near 1, cut for the lowest 2% near 0.039. The full list was thinned out, with the lowest values kept by preference.

System: NCI-H1944
Assay: normalised cell viability (NPI; 0 = phenylarsine oxide control, 1 = DMSO control) (fraction of DMSO control); NCI-H1944 is a non-small cell lung cancer line; higher = more viable cells (less compound toxicity)
Details: 6 days
[1] = glucocorticoid arm: hydrocortisone 2.75 uM co-treatment, compound 1 µM
[2] = glucocorticoid arm: hydrocortisone 2.75 uM co-treatment, compound 5 µM
[3] = glucocorticoid arm: hydrocortisone 2.75 uM pre-treated 2 days and continued, compound 1 µM
[4] = glucocorticoid arm: hydrocortisone 2.75 uM pre-treated 2 days and continued, compound 5 µM
[5] = glucocorticoid arm: vehicle, compound 1 µM
[6] = glucocorticoid arm: vehicle, compound 5 µM
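Further: CTB read-out in 384-well plates, triplicate wells, NPI normalised per plate against 1 µM phenylarsine oxide (0) and 0.1% DMSO (1) controls.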

SMILES | normalised cell viability [1] | normalised cell viability [2] | normalised cell viability [3] | normalised cell viability [4] | normalised cell viability [5] | normalised cell viability [6]
NC(CCP(=O)(O)O)C(=O)O (racemic) [(±)-2-Amino-4-phosphonobutyric acid] | 0.9883 ± 0.0042 | 0.998 ± 0.0017 | 1.01 ± 0.014 | 1 ± 0.042 | 0.9923 ± 0.0071 | 0.9973 ± 0.0025
N[C@H](C(=O)O)c1cc(O)no1 (racemic) [(±)-Ibotenic acid] | 1.002 ± 0.0072 | 1 ± 0.032 | 0.991 ± 0.024 | 1.04 ± 0.096 | 0.9837 ± 0.0055 | 0.987 ± 0.012
Oc1cc2c(cc1O)[C@H]1c3ccccc3CN[C@@H]1CC2 (racemic) [Dihydrexidine hydrochloride] | 1.002 ± 0.0068 | 0.995 ± 0.005 | 1.002 ± 0.0076 | 0.994 ± 0.018 | 0.9917 ± 0.0059 | 0.9897 ± 0.0031
CS(=N)(=O)CC[C@H](N)C(=O)O (stereo partly drawn) [L-Methionine sulfoximine] | 1.003 ± 0.0058 | 1.01 ± 0.024 | 0.998 ± 0.01 | 0.948 ± 0.093 | 0.9987 ± 0.0023 | 1 ± 0.013
NC(Cn1oc(=O)[nH]c1=O)C(=O)O (single isomer, unassigned; (+)) [(+)-Quisqualic acid] | 1.01 ± 0.01 | 0.973 ± 0.028 | 1.01 ± 0.031 | 1.01 ± 0.021 | 1.01 ± 0.012 | 1.005 ± 0.0087
CN1CCN(c2ccc([N+](=O)[O-])c3no[n+]([O-])c23)CC1 | 0.984 ± 0.015 | 1.04 ± 0.011 | 0.993 ± 0.0076 | 1.01 ± 0.01 | 0.984 ± 0.011 | 0.988 ± 0.01
O=c1[nH]c2ccc(Cl)cc2c(N[C@@H]2CN3CCC2CC3)c1-c1nc2ccccc2[nH]1 | 0.43 ± 0.0081 | 0.0244 ± 0.0034 | 0.717 ± 0.02 | 0.0576 ± 0.015 | 0.0195 ± 0.0053 | 0.00294 ± 0.0014
O=C(N[C@H]1CN2CCC1CC2)c1ccc(Cl)cc1 | 1.02 ± 0.01 | 1.01 ± 0.022 | 1.023 ± 0.0058 | 1.02 ± 0.015 | 0.998 ± 0.0035 | 1.013 ± 0.0058
C[C@@]12N[C@@H](Cc3ccccc31)c1ccccc12 [(-)-MK 801 Maleate] | 1.023 ± 0.0058 | 1.02 | 1.02 ± 0.011 | 1.03 ± 0.015 | 1.01 | 1.01
C[C@@]12N[C@@H](Cc3ccccc31)c1ccccc12 [(-)-MK-801 hydrogen maleate] | 1.01 ± 0.01 | 1.02 ± 0.026 | 1.013 ± 0.0058 | 1.05 ± 0.094 | 0.992 ± 0.0092 | 1 ± 0.017
CC1Cc2cc3c(cc2C(c2ccc(N)cc2)=NN1)OCO3 (stereo not drawn) | 1.01 ± 0.01 | 1.02 ± 0.021 | 1.01 | 1.01 ± 0.037 | 0.9943 ± 0.0035 | 0.9943 ± 0.006
COc1ccc2c(c1)[C@@]13CCCC[C@H]1[C@@H](C2)NCC3 [3-Methoxymorphinan hydrochloride] | 1.013 ± 0.0058 | 0.989 ± 0.03 | 1.02 ± 0.015 | 1.06 ± 0.058 | 1.003 ± 0.0058 | 1.01 ± 0.01
CC1(C(=O)O)C2CCC(O2)C1(C)C(=O)O (stereo not drawn) [Cantharidic Acid] | 0.983 ± 0.016 | 0.0223 ± 0.0017 | 1.06 ± 0.015 | 0.137 ± 0.087 | 0.965 ± 0.025 | 0.0108 ± 0.0036
O=C(O)[C@@H]1[C@H](C(=O)O)[C@H]2CC[C@@H]1O2 [Endothall] | 1.01 ± 0.01 | 1.05 ± 0.01 | 1.007 ± 0.0058 | 1.07 ± 0.015 | 0.9967 ± 0.0025 | 1.007 ± 0.0058
C[C@@H]1O[C@H](C[N+](C)(C)C)C[C@H]1O (racemic) [(±)-Muscarine chloride] | 1.02 ± 0.011 | 1.03 ± 0.035 | 1.01 ± 0.015 | 1.05 ± 0.085 | 0.9963 ± 0.0047 | 1 ± 0.014
OC1CCCCC1N1CCC(c2ccccc2)CC1 (racemic) [(±)-Vesamicol hydrochloride] | 0.9747 ± 0.0049 | 0.91 ± 0.021 | 0.875 ± 0.21 | 0.978 ± 0.022 | 0.9897 ± 0.0025 | 0.9897 ± 0.0076
CC[C@@]1(O)C(=O)OCc2c1cc1n(c2=O)Cc2cc3ccccc3nc2-1 [(S)-(+)-Camptothecin] | 0.066 ± 0.014 | 0.00107 ± 0.0017 | 0.328 ± 0.025 | 0.0202 ± 0.0036 | 0.0279 ± 0.0022 | -0.000721 ± 0.0022
Cc1ccccc1-n1c(Cn2cnc3c(N)ncnc32)nc2cccc(C)c2c1=O | 1.003 ± 0.0058 | 1.02 ± 0.028 | 1 ± 0.015 | 1.02 ± 0.031 | 1 ± 0.017 | 1.01 ± 0.011
C=CCN1CC[C@]23CCCC[C@H]2[C@H]1Cc1ccc(O)cc13 [Levallorphan tartrate] | 1 ± 0.0089 | 1 ± 0.023 | 1.003 ± 0.0058 | 1.06 ± 0.064 | 0.9917 ± 0.0025 | 0.863 ± 0.23
N=C(NCCC[C@H](N)C(=O)O)N[N+](=O)[O-] [NG-Nitro-L-arginine] | 1.003 ± 0.0058 | 1.01 ± 0.022 | 1.01 ± 0.017 | 0.86 ± 0.24 | 1 ± 0.012 | 1.001 ± 0.0085
C=CCN1CCc2cccc3c2[C@H]1Cc1ccc(O)c(O)c1-3 [R(-)-N-Allylnorapomorphine hydrobromide] | 0.992 ± 0.0052 | 0.949 ± 0.0089 | 0.988 ± 0.011 | 0.968 ± 0.02 | 0.9917 ± 0.0042 | 0.9757 ± 0.0015
CNc1ccc2oc(C[C@H]3O[C@@]4(CC[C@H]3C)O[C@H]([C@H](C)C(=O)c3ccc[nH]3)[C@H](C)C[C@H]4C)nc2c1C(=O)O [Calcimycin] | 0.909 ± 0.018 | 0.0265 ± 0.002 | 1.01 ± 0.013 | 0.0205 ± 0.0037 | 0.91 ± 0.036 | 0.0377 ± 0.014
NC(CCCCCP(=O)(O)O)C(=O)O (racemic) [(±)-2-Amino-7-phosphonoheptanoic acid] | 0.98 ± 0.012 | 0.9763 ± 0.0025 | 0.9903 ± 0.005 | 0.97 ± 0.013 | 0.9873 ± 0.004 | 0.972 ± 0.0072
